The source of these data is PubChem BioAssay (Tox21).

Experiment [1] is described as follows: qHTS assay for small molecules that induce genotoxicity in human embryonic kidney cells expressing luciferase-tagged ATAD5 (AID 651632). Further: nearly all actives have a fitted effect of over 15% in size. In short, it runs like this: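 DMSO vehicle served as the control. HEK293T reporter cells, 16 hr at 37C, then 30 min Amplite at room temperature; ATAD5 induction is measured as luciferase activity.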
Experiment [2] in a line: qHTS assay for small molecule agonists of the p53 signaling pathway - cell viability (AID 651633; calls by dose curve; further: nearly all actives have a fitted effect of over 30% in size; further: potency means the concentration at half of the fitted maximal effect). In short, it runs like this:
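Viability counter-read: CellTiter-Glo luminescence (30 min, room temperature) in the same p53RE-bla plates. These plates had been exposed to compounds for 16 h at 37 C.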

Experiment [3] in a line: qHTS assay for small molecules that induce genotoxicity in human embryonic kidney cells expressing luciferase-tagged ATAD5 - cell viability (AID 651634; calls by dose curve; further: nearly all actives have a fitted effect of over 25% in size). In a few lines: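 Here HEK293T cells with the ATAD5 luciferase reporter are incubated with test compounds for 15.5 hr, and cytotoxicity is then gauged by measuring protease activity in live cells using fluorescence.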
On the technique in general: qHTS replaces the single test concentration by a dilution series.

Experiment [4] can be described thus: qHTS assay for small molecule disruptors of the mitochondrial membrane potential (AID 720635). Further: potency means the concentration at half of the fitted maximal effect. In a few lines:
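Mitochondrial membrane potential tracked with Mito-MPS dye, red aggregates (ex 540/em 590 nm) against green monomers (ex 490/em 535 nm). Compound treatment 1 hr at 37C, dye 30 min in HepG2.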

The nature of experiment [5]: qHTS assay to test for compound auto fluorescence at 590 nm (red) in HepG2 cells (AID 720674). In short, it runs like this:
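Red autofluorescence (Ex/Em 540/590 nm, Rose Bengal sodium equivalents) was measured in HepG2 cells, 2,000 per well in MEM plus 10% FBS, plated overnight at 37 C. Readings were taken 1 hr after adding 23 nL compound or DMSO, at 37 C and 5% CO2.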

Experiment [6] is described as follows: qHTS assay to test for compound auto fluorescence at 535 nm (green) in HepG2 cells (AID 720675).
Experiment [7] can be described thus: qHTS assay to test for compound auto fluorescence at 460 nm (blue) in HEK293 cells (AID 720678). In a few lines: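 Auto fluorescence in the blue band was quantified as triamterene equivalency. HEK293 cells were seeded at 2,000/well, dosed after a 4-5 hr attachment, and kept overnight at 37C before the 405/460 nm reading.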
The nature of experiment [8]: qHTS assay to test for compound auto fluorescence at 590 nm (red) in HEK293 cells (AID 720679). In short, it runs like this: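 Autofluorescence equivalency to Rose Bengal sodium, 540/590nm, in HEK293 cells exposed overnight to 23 nL compound per well.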
The nature of experiment [9]: qHTS assay to test for compound auto fluorescence at 535 nm (green) in HEK293 cells (AID 720680).
Experiment [10] can be described thus: qHTS assay to test for compound auto fluorescence at 460 nm (blue) in HEK293 cell free culture (AID 720681). In a few lines:
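Blue fluorescence (Ex 405/Em 460 nm, triamterene-equivalent) was read immediately after pin transfer of compound or DMSO into medium (DMEM, 10% FBS) without cells.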

Experiment [11] can be described thus: qHTS assay to test for compound auto fluorescence at 535 nm (green) in HEK293 cell free culture (AID 720682). In short, it runs like this:
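DMEM + 10% FBS, cell-free; cpd or DMSO pinned in; Ex485/Em535 read; output as fluorescein-equivalent signal.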

Experiment [12] can be described thus: qHTS assay to test for compound auto fluorescence at 590 nm (red) in HEK293 cell free culture (AID 720683). In a few lines: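 Red-channel autofluorescence of compounds in culture medium (DMEM, 10% FBS), no cells, measured at 540/590 nm. Rose Bengal sodium is the reference fluorophore for equivalence.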
The nature of experiment [13]: qHTS assay to test for compound auto fluorescence at 590 nm (red) in HepG2 cell free culture (AID 720684). In a few lines:
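Cell-free; medium MEM + 10% FBS; compound or DMSO added by pintool; read Ex 540/Em 590 nm; Rose Bengal sodium as red reference fluorophore.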

Experiment [14] in a line: qHTS assay to test for compound auto fluorescence at 460 nm (blue) in HepG2 cell free culture (AID 720685). In short, it runs like this:
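Cell-free plates of MEM plus 10% FBS received 23 nL compound or DMSO vehicle; blue-channel (405/460 nm) intensity scored against triamterene as reference fluorophore.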

A short description of experiment [15]: qHTS assay to test for compound auto fluorescence at 535 nm (green) in HepG2 cell free culture (AID 720686).
The nature of experiment [16]: qHTS assay to test for compound auto fluorescence at 460 nm (blue) in HepG2 cells (AID 720687). In a few lines:
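Blue-channel autofluorescence (Ex/Em 405/460 nm, triamterene-equivalent) was measured after 1 hr compound exposure at 37 C, 5% CO2. Cells were HepG2, plated overnight at 37 C in MEM plus 10% FBS.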

Experiment [17] has as its target Glucocorticoid receptor (Homo sapiens) (UniProt P04150). Briefly: qHTS assay to identify small molecule antagonists of the glucocorticoid receptor (GR) signaling pathway (AID 720692; active means well fitted inhibition curve with a large enough effect in the signal ratio in the repeat runs, not every such curve was filed as active; the % refers to the signal ratio; further: potency means the concentration at half of the fitted maximal effect). In short, it runs like this:
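In a 1536-well cell format, compounds were added 4 h after seeding GR-bla HeLa cells, together with dexamethasone at 5 nM final; reporter activity was measured by FRET-substrate fluorescence following 18 h at 37 C.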

Experiment [18] in a line: qHTS assay for small molecule disruptors of the mitochondrial membrane potential - cell viability (AID 720634; calls by dose curve; further: nearly all actives have a fitted effect of over 20% in size; further: potency means the concentration at half of the fitted maximal effect). In a few lines:
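Viability of HepG2 cells is scored from ATP content by luminescence; cells are exposed to compound for 1 hr at 37 C and 5% CO2, then dosed with m-MPI dye before the CellTiter-Glo reagent.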

The target of experiment [19] is Glucocorticoid receptor (Homo sapiens) (UniProt P04150). Briefly: qHTS assay to identify small molecule agonists of the glucocorticoid receptor (GR) signaling pathway (AID 720691; active means well fitted activation curve with a large enough effect in the signal ratio in the repeat runs, not every such curve was filed as active; the % refers to the signal ratio). In a few lines: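 Compounds in DMSO, alongside positive controls, were added to GR-bla HeLa reporter cells and incubated 18 h at 37 C; GRE-driven beta-lactamase was detected by fluorescence after 2 h with FRET substrate at room temperature.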
Sequence of Glucocorticoid receptor (Homo sapiens) (P04150 whole entry, looked up): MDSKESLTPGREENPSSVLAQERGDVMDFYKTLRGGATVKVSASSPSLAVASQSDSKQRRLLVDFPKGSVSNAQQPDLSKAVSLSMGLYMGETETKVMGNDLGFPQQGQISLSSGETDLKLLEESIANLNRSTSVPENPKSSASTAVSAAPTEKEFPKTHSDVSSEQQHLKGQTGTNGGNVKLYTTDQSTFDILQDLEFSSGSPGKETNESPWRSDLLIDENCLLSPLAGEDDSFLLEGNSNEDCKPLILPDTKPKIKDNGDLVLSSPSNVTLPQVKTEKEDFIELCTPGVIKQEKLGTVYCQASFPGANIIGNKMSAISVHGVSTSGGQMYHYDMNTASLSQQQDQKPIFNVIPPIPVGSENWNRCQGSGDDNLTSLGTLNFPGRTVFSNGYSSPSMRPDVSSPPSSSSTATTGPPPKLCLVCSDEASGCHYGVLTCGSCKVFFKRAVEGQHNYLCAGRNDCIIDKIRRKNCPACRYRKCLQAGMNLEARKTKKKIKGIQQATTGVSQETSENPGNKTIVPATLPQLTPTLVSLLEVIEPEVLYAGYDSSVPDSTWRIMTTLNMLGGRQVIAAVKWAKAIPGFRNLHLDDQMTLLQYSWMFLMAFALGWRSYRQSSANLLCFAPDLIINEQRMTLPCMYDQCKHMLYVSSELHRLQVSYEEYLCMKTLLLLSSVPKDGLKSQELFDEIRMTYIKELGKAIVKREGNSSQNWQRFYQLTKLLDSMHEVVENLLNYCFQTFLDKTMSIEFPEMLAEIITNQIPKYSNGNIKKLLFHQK

Molecules are shown by their SMILES. Where “and” joins values, the source holds several entries; their conditions need not be identical. Equal entries are not always repeated. Records with an inconclusive call do not appear. Some compounds were tested as several samples or in several runs, with calls that do not always agree. Calls of active or inactive are those of the source. Unless noted, the call rests on the fitted dose curve; in most records, active means well fitted curve in the direction sought with a large enough effect in the repeat runs; inconclusive means weak or mixed curves; inactive means no such curve, though single readings can be large; an effect the other way counts as inactive or inconclusive.

With `CC(C)=CC1C(C(=O)OCc2coc(Cc3ccccc3)c2)C1(C)C` (centres undefined), the Potency entry in experiment [1], in [2] and in experiment [3] was “inactive” each time. In addition, the Potency is 48.6 µM (active) and 61.1 µM (active) in experiment [4]; 21.8 µM (active) in [17]. The result in experiment [5], in experiment [6], in experiment [7], in [8], in experiment [9] and in [10] was inactive. For the same molecule, the call in experiment [11], in [12], in experiment [13], in [14], in experiment [15] and in experiment [16] was inactive.
Take `CCOCN(C(=O)CCl)c1c(C)cccc1CC`: the Potency entry in experiment [1], in [2], in experiment [3], in experiment [18] and in [19] was “inactive” throughout. In addition, the molecule was called inactive in [5], in [6], in experiment [7], in experiment [8], in experiment [10] and in experiment [11]. Also, the molecule was called inactive in [12], in experiment [14], in experiment [15] and in experiment [16].
In the case of `O=[N+]([O-])c1cccc2ccccc12`, the Potency result in experiment [1], in experiment [2], in [3] and in experiment [18] was “inactive” each time. Besides, the molecule was called inactive in [6], in [7], in experiment [8], in [10], in experiment [11] and in [12]. For the same molecule, the outcome in experiment [13], in experiment [14], in experiment [15] and in [16] was inactive.
For `NC(=S)Nc1ccccc1`, the Potency result in experiment [1], in [2], in experiment [3], in experiment [19] and in experiment [17] was “inactive” in each case. For the same molecule, the molecule was classed as inactive in [5], in [6], in experiment [7], in experiment [8], in experiment [9] and in experiment [11]. Moreover, the result in experiment [12], in experiment [13], in [14], in [15] and in [16] was inactive.
Regarding `Cc1cc(Cl)ccc1OCCCC(=O)O`, the Potency entry in experiment [1], in experiment [2], in experiment [3] and in experiment [17] was “inactive” each time. Moreover, the molecule was classed as inactive in experiment [5], in [6], in experiment [7], in [8], in experiment [10] and in experiment [11]. The molecule was classed as inactive in [12], in experiment [13], in experiment [14], in experiment [15] and in [16].
In the case of `ClC1C(Cl)C(Cl)C(Cl)C(Cl)C1Cl` (centres undefined), the Potency entry in experiment [2], in experiment [3] and in experiment [18] was “inactive” each time. Moreover, the molecule was called inactive in [5], in [6], in [7], in experiment [8], in experiment [9] and in [10]. The outcome in experiment [11], in experiment [12], in [13], in [14], in [15] and in experiment [16] was inactive.
Turning to `Cc1ccc(OP(=O)(Oc2ccc(C)cc2)Oc2ccc(C)cc2)cc1`, the Potency result in experiment [1], in experiment [2], in experiment [3], in experiment [19] and in [17] was “inactive” throughout. For the same molecule, in experiment [4], the Potency is 24.3 µM (active). The molecule was classed as inactive in experiment [7], in experiment [8], in experiment [11], in [12], in experiment [14] and in experiment [15]. In experiment [16], the molecule was classed as inactive.
As for `CC(C)N(C(=O)SCC(Cl)=C(Cl)Cl)C(C)C`, the Potency result in experiment [1], in experiment [2], in [3], in [19] and in [17] was “inactive” in each case. Also, the Potency in [4] is 13.5 µM (active). Also, the molecule was called inactive in experiment [7], in experiment [8], in experiment [10], in [11], in experiment [12] and in experiment [13]. Besides, the molecule was called inactive in experiment [14], in experiment [15] and in experiment [16].
Consider `CCC(=O)O[C@H]1CC[C@H]2[C@@H]3CCC4=CC(=O)CC[C@]4(C)[C@H]3CC[C@]12C`, for which the Potency result in experiment [1], in experiment [3], in experiment [18] and in experiment [19] was “inactive” each time. Moreover, the Potency entry was “inactive and 61.1 µM (active)” in experiment [2]; 5.12 µM (active) and 4.9 µM (active) in [17]. The call in [5], in [6], in experiment [7], in experiment [8], in experiment [9] and in [10] was inactive. For the same molecule, the result in experiment [11], in experiment [12], in experiment [14], in [15] and in experiment [16] was inactive.
`c1ccc(NNc2ccccc2)cc1`: the Potency entry in experiment [1], in experiment [2], in experiment [3], in experiment [4] and in [17] was “inactive” each time. The outcome in experiment [6], in [7], in experiment [8], in [9], in experiment [10] and in [11] was inactive. The result in experiment [12], in experiment [14], in experiment [15] and in [16] was inactive.
As to `CCOC(=O)C(C)OC(=O)c1cc(Oc2ccc(C(F)(F)F)cc2Cl)ccc1[N+](=O)[O-]` (centres undefined), the Potency result in [1], in [2], in [3], in experiment [19] and in experiment [17] was “inactive” in each case. Besides, the Potency in [4] was 21.6 µM (active) and 61.1 µM (active). Moreover, the outcome in [5], in experiment [6], in experiment [7], in experiment [8], in [10] and in experiment [11] was inactive. Besides, the outcome in experiment [12], in experiment [14], in [15] and in experiment [16] was inactive.
As for `CCC(C)c1cc([N+](=O)[O-])cc([N+](=O)[O-])c1O` (centres undefined), the Potency entry in experiment [1], in experiment [2], in experiment [19] and in experiment [17] was “inactive” in each case. Moreover, the Potency result in [18] is “inactive and 1.22 µM (active)”; in experiment [4] it was “inactive and 344 nM (active)”. For the same molecule, the result in experiment [5], in experiment [7], in [8], in experiment [10], in experiment [11] and in experiment [12] was inactive. Further, the molecule was classed as inactive in [13], in experiment [14], in experiment [15] and in experiment [16].
